Data published in PubChem BioAssay AID1945 (The Scripps Research Institute Molecular Screening Center, 2009).
Out of some 1,600 compounds screened, about 65 (4%) were called active. The list is a sample of the results. Values without a mark were called inactive. Cut-off read from the data, not from the text of the source: active = inhibition above about 37%; inactive = the rest.

Assay: compounds displacing fluorescent DNA intercalator, artefact control for HCV NS3 helicase inhibitor project, biochemical, FID fluorescence, triplicate (AID 1945);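 note: 0% = vehicle and 100% = reference compound; higher means more displacement of ethidium bromide from the DNA hairpin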
Details: DNA fluorescent intercalator displacement, at 7.9 µM, stronger effect = higher value

SMILES | inhibition
CS/C(=C\C(=O)c1ccco1)Nc1ccccc1Cl | -4.94%
Cc1ccc(C(CC(=O)O)Nc2nc(N3CCCCC3)nc(N3CCCCC3)n2)cc1 (stereo not given) | -62.5%
CC(C)c1ccc(Nc2nnc(SCC(=O)c3nnc(-c4ccccc4)o3)s2)cc1 | 8.51%
O=C(c1cccc(-n2cccc2)c1)N1CCN(S(=O)(=O)c2ccc(F)cc2)CC1 | -4.45%
COc1cccc(CNC(=O)c2nnn(CC(=O)Nc3cc(Cl)ccc3C)c2N)c1 | 9.61%
CC(Oc1ccccc1)C(=O)Nc1oc(-c2ccco2)c(-c2ccco2)c1C#N (stereo not given) | 13.9%
O=[N+]([O-])c1cc(Cl)cc(/C=N/NC(=S)Nc2cc(S(=O)(=O)N3CCOCC3)ccc2Cl)c1O | -2.03%
Cc1ccc(C2=N/C(=C\c3ccc(OS(=O)(=O)c4ccc(C)cc4)cc3)C(=O)O2)cc1 | -12.6%
COc1ccccc1N1CCN(C(=O)CCS(=O)(=O)c2ccc3c(c2)NC(=O)C(C)S3)CC1 (stereo not given) | -36.4%
CS(=O)(=O)c1ccc2c(c1)SC1=NC(=O)/C(=C/c3ccco3)C(=N)N12 | -2.29%
COC(=O)COc1ccc2c(c1C)O/C(=C\c1ccco1)C2=O | -11.8%
CC(=O)Nc1ccc(Nc2c3ccccc3nc3ccccc23)cc1 | 79.8% (active)
CCOC(=O)c1nnn(-c2nc(OC)nc(N(C)C)n2)c1-c1ccccc1 | -39.7%
Cc1ccccc1Nc1nnc(SCC(=O)c2cc3ccccc3o2)s1 | -3.69%
S=C(NCCc1ccccc1)N1CCCCC1 | -0.28%
Cc1ccc(C(=O)O)cc1-c1ccc(/C=C2\SC(=O)N(CC(=O)Nc3ccc4c(c3)OCO4)C2=O)o1 | 1%
Cc1nn2c(c1-c1ccccc1)N=C(c1ccco1)CC2c1ccccc1 (stereo not given) | -5.96%
Cc1ccc(OCC(=O)c2cc(C)n(Cc3ccco3)c2C)c([N+](=O)[O-])n1 | -9.01%
Cc1[nH]n(C(N)=S)c(=O)c1N=Nc1ccc(Cl)cc1Cl | -8.84%
CCOC(=O)C1=C(O)/C(=C/c2cc(C)n(-c3ccccc3)c2C)N=C1C | -10.6%
